Most compounds without a hit are left out; they make up all but 2.4% or so of the library.
ANO1 activ: activators or potentiators of mouse TMEM16A chloride channel; B-score at 10 µM; HEK293 TMEM16A/YFP-H148Q/I152L, iodide quench fluorescence; stronger effect = lower value; 340,000 compounds, 0.3% hits;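 active = fluorescence-ratio B-score plate-corrected deviation score at least 3 library SD below zero, with starting fluorescence score within 5 deviations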;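 also: channel opened by trigger with iodide after compound preincubation; score built on the fluorescence ratio of max minus min over baseline; more negative score means more quench and so TMEM16A activation or potentiation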
TLR4 MyD88 comp: inhibitors of human TLR4-MyD88 binding; 200,000 compounds, 0.18% hits; O00206+Q99836; inhibition, % at 8.4 µM; HeLa CL3-4 TLR4/MyD88 BLA complementation, FRET ratio; AID 861; in the data active = inhibition above about 25%;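 also: 0% = vehicle and 100% = reference inhibitor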
TLR9-MyD88 inh: blocks human TLR9 binding to MyD88 | Q9NR96+Q99836 | CHO BLA complementation TLR9-MyD88, CCF4 FRET ratio | inhibition, % at 4.98 µM | 340,000 compounds, 0.21% hits;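 active = inhibition above the mean over all tested compounds plus 3 SD, cut at about 21% in these data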;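 also: 0% = DMSO only wells and 100% = clavulanate BLA inhibitor control wells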
ANO1 block: blocks the mouse calcium-activated chloride channel TMEM16A. Q8BHY3. HEK293 TMEM16A/YFP iodide influx fluorescence, ionomycin. normalized B-score (activity score, 25-100; higher = stronger inhibition) at 10 µM. 310,000 compounds, 1.2% hits;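 active = ratio plate-corrected score three or more library SD toward inhibition, starting fluorescence score within five deviations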;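 also: score derived from kinetic fluorescence span divided by baseline fluorescence per well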
m5-HT2A agonist: agonists of mouse serotonin 5-HT2A receptor (HTR2A); P35363; CHO-K1 mHTR2A beta-arrestin complementation, luminescence; percent of 30 µM serotonin response; activation, % at 7.6 µM; 360,000 compounds, 0.66% hits;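 active = activation above a run cutoff, the mean activation of all tested compounds plus 3 SD, cut at about 14% in these data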;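 also: 0% = plate median of compound wells and 100% = 30 µM serotonin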
NOD2 RIPK2 PPI: NOD2-RIPK2 protein interaction inhibition; O43353; CHO BLA complementation NOD2-RIPK2, CCF4 ratio; inhibition, % at 4.98 µM; 360,000 compounds, 0.38% hits; AID 624267; in the data active = inhibition above about 21%;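 also: 0% = vehicle only and 100% = reference blocker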
TLR9-MyD88 cf: confirmation of human TLR9-MyD88 binding inhibitors; CHO TLR9/MyD88 BLA complementation, CCF4 FRET ratio; inhibition, % at 4.98 µM; AID 540250; 680 compounds, 51% hits; shares compounds with TLR9-MyD88 inh;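 active = mean inhibition across three repeats above about 21% taken from the earlier screen, limit read from the data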;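 also: blue over green emission ratio reports constitutive TLR9 MyD88 association via BLA complementation; 0% = DMSO vehicle wells and 100% = clavulanate BLA inhibitor wells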
BLA counter-1: non-selective beta-lactamase inhibitors in TLR9-MyD88 counter-screen; 680 compounds, 7% hits; shares compounds with TLR9-MyD88 inh; inhibition, % at 4.98 µM; CHO-BLA cells, CCF4 FRET ratio, BLA reporter;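 active = mean inhibition above a 50% cutoff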;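 also: counterscreen of TLR9-MyD88 hits on CMV-driven BLA in CHO-K1 cells; 0% = DMSO alone and 100% = clavulanate blocking BLA; higher means less blue over green ratio so more BLA blockade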
TLR9 CHO cytotox: counter-screen for TLR9-MyD88 inhibitors: cytotoxicity in CHO cells. AID 588336. inhibition, % at 4.98 µM. 680 compounds, 39% hits. luminescence. shares compounds with TLR9-MyD88 inh; in the data active = inhibition above about 11%
TMEM16A reconf: reconfirmed blocker of mouse TMEM16A calcium-activated chloride channel; shares compounds with ANO1 block; HEK293 TMEM16A/YFP-H148Q, iodide quench fluorescence; ionomycin added to raise cell calcium; inhibition, % at 10 µM; 2,300 compounds, 39% hits;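 active = mean duplicate percent inhibition, scaled so buffer wells are 0 and the reference blocker 100, over three buffer SD above buffer mean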
HEK293 Ca mobil: alters calcium mobilization in TMEM16A HEK293 cells, counter-screen; shares compounds with ANO1 block; TMEM16A/YFP HEK293, Fluo4 calcium mobilization; calcium response (% of ionomycin), % at 10 µM; 2,300 compounds, 2% hits;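 active = duplicate-averaged calcium signal over 20% of the ionomycin maximum, relative to buffer baseline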;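 also: each well's signal is peak minus trough fluorescence divided by its pre-addition baseline; 0% = buffer wells and 100% = ionomycin wells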
Parental YFP cnt: counter-screen for TMEM16A inhibitors: effect in parental YFP-HEK293 cells; AID 652233; YFP ratio F(max-min)/F0 at 10 µM; 2,300 tested, under 10 active; shares compounds with ANO1 block; iodide YFP quench, ionomycin;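 active = yellow fluorescent protein signal ratio exceeding the buffer control mean by over 5 SD of those controls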;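 also: ratio is mean of duplicate wells from kinetic YFP trace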
ClC-1 inh: rat ClC-1 inhibition, TMEM16A specificity screen; 2,300 tested, under 10 active; CHO ClC-1-YFP, iodide influx fluorescence quench; iodide control reads 0, buffer control 100; shares compounds with ANO1 block; ratio percent, % at 10 µM;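 active = duplicate-mean ratio percent above the mean of iodide-only control wells, which defines zero, plus 5 of their SD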;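 also: higher percent means stronger block of ClC-1 iodide influx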
NOD2-RIPK2 conf: NOD2-RIPK2 interaction inhibition confirmed; inhibition, % at 4.98 µM; AID 624370; shares compounds with NOD2 RIPK2 PPI; 1,200 compounds, 70% hits; CHO cells, NOD2-RIPK2 BLA complementation, CCF4 FRET;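 active = mean inhibition across replicates above a set limit taken from the earlier primary screen, cut at about 21% in these data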;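 also: 0% = DMSO-only wells and the high end = clavulanate BLA-blocked wells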
BLA counter-2: NOD2-RIPK2 counterscreen BLA reporter activity. inhibition, % at 4.98 µM. 1,200 compounds, 57% hits. CHO BLA reporter, CCF4 FRET ratio. shares compounds with NOD2 RIPK2 PPI. AID 624371;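 active = mean inhibition above the low-control mean inhibition plus three low-control SD, cut at about 11% in these data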;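 also: 0% = DMSO only wells and 100% = clavulanate high control wells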
Numbers without * were called inactive; i = inactive; nt = not tested or not shown.

SMILES	ANO1 activ	TLR4 MyD88 comp	TLR9-MyD88 inh	ANO1 block	m5-HT2A agonist	NOD2 RIPK2 PPI	TLR9-MyD88 cf	BLA counter-1	TLR9 CHO cytotox	NOD2-RIPK2 conf	BLA counter-2	others
CCN(CC)c1ccc(C(=O)OCC(=O)N(C)Cc2ccccc2)cc1	i	5	7	i	-6	12	nt	nt	nt	nt	nt
Nc1cccc2c1C(=O)N(C(=O)c1cccc(S(=O)(=O)N3CCCCCC3)c1)C2=O	i	16	25*	i	-1	28*	16	14	4	33*	38*
O=C(/C=N/O)Nc1ccc2sc3ccccc3c2c1	i	nt	34*	i	1	21*	8	6	3	20	15*
Cc1ccccc1NC(=O)NCCCN1CCCC1=O	i	nt	2	i	-1	4	nt	nt	nt	nt	nt
OC(c1cccc(Cl)c1)c1ncc(-c2ccccc2Cl)[nH]1 (configuration not stated)	nt	nt	nt	nt	2	3	nt	nt	nt	nt	nt
O=C(Nc1ccccc1)c1nnsc1S(=O)c1ccc(Cl)cc1 (configuration not stated)	-9.3*	23	23*	i	0	33*	37*	7	97*	78*	25*
CCOC(=O)Cc1csc(NC(=O)Cc2ccccc2)n1	i	-6	3	i	4	-9	nt	nt	nt	nt	nt
CCCCCOc1ccc(NC2=CC(=O)CCC2)cc1	i	nt	-2	i	-4	5	nt	nt	nt	nt	nt
CCc1cc2c(=O)n3c(nc2s1)-c1[nH]c2ccc(OC)cc2c1CC3	i	6	-5	i	8	-9	nt	nt	nt	nt	nt
O=S(=O)(Nc1ccccn1)c1ccc(Cl)c2ccccc12	i	1	-2	i	0	-14	nt	nt	nt	nt	nt
Cc1sc2ncn(CC(=O)N3CCN(c4ccccn4)CC3)c(=O)c2c1S(=O)(=O)N1CCC(C)CC1	i	nt	-5	i	0	-7	nt	nt	nt	nt	nt
O=C(Nc1cccnc1)c1ccccc1Oc1ccccc1	i	-8	-9	i	0	4	nt	nt	nt	nt	nt
c1cc(SC2CCCCC2)cc(-c2nc3cnccn3c2NC2CCCCC2)c1	i	nt	33*	nt	-2	33*	33*	35	-2	52*	66*
CCOC(=O)c1c(C)n(S(=O)(=O)c2ccc(C)cc2)c2ccc(O)c(C(=O)O)c12	i	nt	-8	i	3	-2	nt	nt	nt	nt	nt
O=c1c2ccccc2sn1-c1ccc(F)cc1	i	nt	32*	nt	1	35*	9	0	58*	37*	2
CN1/C(=C\C(=O)c2cncc(Br)c2)C(C)(C)c2ccccc21	i	16	22*	i	-2	14	10	14	26*	nt	nt	TMEM16A reconf=22%*;HEK293 Ca mobil=i;Parental YFP cnt=-0.72;ClC-1 inh=-8
COc1ccc2oc(=O)c(-c3csc(Nc4cccc(O)c4)n3)cc2c1	i	15	36*	i	0	31*	19	18	-3	28*	47*
CC(=O)Nc1ccc(-c2csc(NC(=O)C3CC(=O)N(c4ccc5c(c4)OCCO5)C3)n2)cc1 (configuration not stated)	i	nt	2	i	0	-5	nt	nt	nt	nt	nt
CCc1ccc(Nc2n[n+](-c3ccccc3)c(-c3c(Cl)cccc3Cl)s2)cc1	-8.1*	nt	80*	100*	-18	68*	43*	45	29*	75*	63*
CCN1CCN(Cc2c(O)ccc3c2O/C(=C\c2ccccc2)C3=O)CC1	i	8	21*	i	0	27*	15	12	0	25*	28*
O=C(CCNS(=O)(=O)c1c(Cl)cccc1Cl)OCC(=O)c1ccccc1F	i	-6	4	i	1	-3	nt	nt	nt	nt	nt
O=C(Nc1ccc(OC(F)(F)F)cc1)c1[nH]ncc1[N+](=O)[O-]	i	1	25*	i	-7	25*	2	8	9	20	6
Cc1ccc(OCCN(C)C(=O)C2CCC(=O)N(CCCN3CCOCC3)C2)cc1 (configuration not stated)	i	nt	1	i	10	5	nt	nt	nt	nt	nt
COc1ccc(C(=O)c2sc3nc(C)cc(-c4cccs4)c3c2N)cc1OC	i	12	41*	i	3	61*	25*	25	8	50*	60*
Cc1noc(C)c1COc1cccc(C(=O)OC(C)C#N)c1 (configuration not stated)	i	3	-2	i	0	-3	nt	nt	nt	nt	nt
SMILES	ANO1 activ	TLR4 MyD88 comp	TLR9-MyD88 inh	ANO1 block	m5-HT2A agonist	NOD2 RIPK2 PPI	TLR9-MyD88 cf	BLA counter-1	TLR9 CHO cytotox	NOD2-RIPK2 conf	BLA counter-2	others
O=C(Nc1ccc(F)cc1)c1nc(S(=O)(=O)Cc2ccccc2)ncc1Cl	i	nt	36*	i	-2	93*	48*	36	99*	90*	43*
CCOc1ccc(NC(=O)CC2CC(C)(C)OC2=O)cc1 (configuration not stated)	i	3	12	i	3	-6	nt	nt	nt	nt	nt
C1CCCCCC(NCCN2CCNCC2)CCCCC1	i	nt	5	i	-1	2	nt	nt	nt	nt	nt
O=C(/C=C/c1cn(CC(O)CN2CCCCC2)c2ccccc12)c1cccs1 (configuration not stated)	i	22	25*	i	-1	28*	22*	20	5	51*	50*
Oc1ccc2nnc3c(Br)cnn3c2c1	i	nt	32*	i	-2	44*	27*	31	6	60*	58*	TMEM16A reconf=i;HEK293 Ca mobil=i;Parental YFP cnt=-0.94;ClC-1 inh=-6
CCOC(=O)N1CCN(C(=O)CNS(=O)(=O)c2cccs2)CC1	i	-12	-5	i	1	1	nt	nt	nt	nt	nt
